High-throughput results as filed in PubChem BioAssay.
RE007 growth inh – qHTS Assay for Inhibitors of the HIV-1 protein Vpr | actives 0.21% (n = 360,000) | S. pombe RE007 Vpr strain, BacTiter-Glo ATP luminescence, 24 h | Potency, µM (series often up to 92.2 µM), for inactives: at the top dose activity change, negative = less growth, usual class: inhibitors; active means well fitted falling curve with a large enough effect; inconclusive means small, poorly fitted or top-dose-only effect; inactive means no such curve, though single readings can be large or run the other way; further: nearly all actives have a fitted effect of over 50% in size
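Fission yeast strain RE007, carrying one chromosomally integrated HIV-1 vpr copy, was seeded at OD 0.01 in PMG+AL medium with 23 nL pinned compound. After 24 h at 30 °C and 99% humidity, viability was read by BacTiter-Glo luminescence.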
HCV inhibitor – qHTS Assay for Inhibitors of Hepatitis C Virus (HCV). actives 3.4% (n = 340,000). Huh7.5.1 HCVcc-Cre infection, luciferase reporter, 44 h. Potency, µM (titrated, usually from 41.8 µM), inactives show at the top dose activity change, negative = inhibition, usual class: inhibitors. AID 651820, 2012
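Cells seeded at 1,000/well and cultured 4 h, then compounds added followed by HCVcc-Cre virus (~0.5 moi). After 44 h further culture, luciferase substrate was added, plates held 15 min at room temperature, and luminescence read for 15 sec.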
FMDV inh – High Throughput Screening for Foot and Mouth Disease Virus Antivirals. Potency, µM (doses to about 57.9 µM), without a hit: top-dose activity change, negative = inhibition, most hits filed as inhibitors. AID 1159524, 2015. actives 1.2% (n = 410,000). FMDV antiviral cell-based qHTS; calls by dose curve; tested in HEK293T cells; further: read-out not given here; nearly all actives have a fitted effect of over 45% in size
Sm TGR block – qHTS Assay for the Inhibitors of Schistosoma Mansoni Peroxiredoxins; Schistosoma mansoni thioredoxin glutathione reductase (TGR), Q962Y6; purified TGR, DTNB reduction, TNB absorbance 405 nm; Potency, µM (doses to about 114 µM), inactives show at the top dose activity change, negative = inhibition, usual class: inhibitors; actives 3% (n = 360,000); further: nearly all actives have a fitted effect of over 60% in size
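TGR 20 nM + NADPH 100 uM (dispensed conc.), cpd preinc 15 min RT; start with NADPH (500 uM addition) then DTNB (15 mM addition). Kinetic TNB absorbance, 405 nm filter. Four-parameter Hill fit across titration.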
Marburg entry inh – qHTS for inhibitors of binding or entry into cells for Marburg Virus. Potency, µM (highest dose often 37.8 µM), for inactives: at the highest dose activity change, negative = inhibition, usual class: inhibitors. Marburg virus pseudotyped entry inhibition, cell reporter. actives 1.8% (n = 300,000). AID 540276, 2011; calls by dose curve; tested in HEK293 cells
LASV entry inh – qHTS for Inhibitors of binding or entry into cells for Lassa Virus | Potency, µM (titrated, usually from 37.9 µM), for the others: at the top dose activity change, negative = inhibition, most hits filed as inhibitors | AID 540256, 2011 | Lassa virus pseudotype entry inhibition, cell reporter | actives 1.2% (n = 300,000); calls by dose curve; tested in HEK293 cells; further: nearly all actives have a fitted effect of over 50% in size
An asterisk follows results filed as active; ? = inconclusive; · = not tested or not shown; ! = not active in a repeat; [ ] = dose if it differs, or a comment. A selection: hits, their analogues and other compounds. The true share with any hit is near 7.2%. Unless noted, the call rests on the fitted dose curve; in most records, active means well fitted curve in the direction sought with a large enough effect; inconclusive means small, poorly fitted or top-dose-only effect, or another doubt; inactive means no such curve, though single readings can be large; an effect the other way counts as inactive or inconclusive. On the % scale 0 is the no-effect control and ±100 the full control effect; potency means the concentration at half of the fitted maximal effect.

SMILES | RE007 growth inh | HCV inhibitor | FMDV inh | Sm TGR block | Marburg entry inh | LASV entry inh
Cc1nc(C)c(C(=O)C2=C(O)C(=O)N(CCN3CCOCC3)C2c2ccco2)s1 (configuration not stated) | 2% | 5% | 0% | 28µM* | 25% | 0%
O=C(C1CC1)N1CCc2cc(Br)cc(S(=O)(=O)Nc3ccc(C(F)(F)F)cc3)c21 | · | · | -11% | 17% | ? | ?
C(=N\Nc1nc2ccccc2[nH]1)/c1cccc2cccnc12 | -8% | 4µM* | 41% | -4% | · | ·
COc1cc(OC)c(NC(=O)CCc2c(C)nc3ncnn3c2C)cc1Cl | · | · | -16% | 4% | -7%[46.1 µM] | 16%[46.1 µM]
Cc1cc(C)c(NC(=O)CSc2nc(=O)n(Cc3ccco3)c3c2CCC3)c(C)c1 | · | · | 25% | -15% | · | -6%[46.1 µM]
CC(C)S(=O)(=O)c1csc(NC(=O)Nc2cc(Cl)ccc2Cl)c1Cl | 7% | 13µM* | ? | 2% | ? | ?
C=CCOC(=O)N[C@H](C(C(=O)OC)=C(C)NCc1ccccc1)c1ccc(Br)cc1 | · | · | · | · | 7%[14.2 µM] | ·
CCOc1ccc(C(=O)Nc2c(C(=O)Nc3ccccc3F)oc3ccccc23)cc1OCC | · | · | -7% | -1% | 7%[46.1 µM] | -4%[46.1 µM]
Cc1nc(SCc2ccc(O)c([N+](=O)[O-])c2)c([N+](=O)[O-])[nH]1 | 17% | 6% | ? | 40µM* | · | ·
O=C(NCc1cccs1)c1ccc2c(c1)sc1nc(-c3ccccc3)cn12 | · | · | 27% | 1% | · | 10%[46.1 µM]
CN1CCN(CCCNC(=O)c2ccc(Cn3c(=S)[nH]c4ccc(Br)cc4c3=O)cc2)CC1 | -29% | 7.9µM* | 44% | -13% | ? | 10%
Cc1ccc(CNC(=O)c2cnn3c(C)c(Cc4c(F)cccc4Cl)c(C)nc23)cc1 | · | · | ? | 8% | · | -32%[46.1 µM]
COc1ccc(-c2noc(CSc3nc4ccccc4[nH]3)n2)cc1OC | · | · | ? | 0% | -35%[46.1 µM] | -17%[46.1 µM]
CCOC(=O)C(Oc1ccc2c(-c3ccc(OC)cc3)cc(=O)oc2c1C)c1ccccc1 (configuration not stated) | -18% | -28% | ? | -26% | ? | 13µM*
O=C(Nc1ccc(S(=O)(=O)N2CCCCC2)cc1)c1ccc(CN2CCc3ccccc3C2)cc1 | -3% | 35µM* | ? | -22% | ? | ?
CCCN1CCc2cc(O)cc3c2[C@H]1Cc1ccc(O)c(O)c1-3 | -10% | ? | -14% | · | 35µM*! | -37%
COc1cccc(-c2nn(-c3ccc(C)cc3)cc2C(=O)N(C)CC(=O)Nc2cccc(F)c2)c1 | -26% | ? | -11% | -2% | ? | ?
Cc1ccc2occ(/C=N/NC(=O)[C@@H](N)Cc3ccccc3)c(=O)c2c1 | -10% | -12% | -11% | -12% | 6%[46.1 µM] | 1%
COCCCNC(=S)Nc1cc2oc3ccccc3c2cc1OC | -15% | 8.9µM* | 10% | -1% | ? | -14%[46.1 µM]
COc1ccc(OC)c2c(C)c(C)[nH]c12 | -7% | 10µM* | 40% | 32µM* | · | ·
Clc1cccc(Cl)c1CSc1cc2c(nn1)-c1ccccc1CC2 | 8% | -17% | 25% | 0% | ? | -6%
OC(COc1ccc(Cl)cc1Cl)CN1CCc2ccccc2C1 (configuration not stated) | -16% | -12% | 27% | -3% | · | ·
N#CC1=C(SCC(=O)c2ccc(Br)cc2)NC2=C(C(=O)CCC2)[C@H]1c1ccco1 | · | · | · | · | 8.9µM* | ·
Cc1ccc(CSc2c(C)cnc3c2c(=O)n(C)c(=O)n3C)cc1 | · | · | -27% | 10% | · | 22%[46.1 µM]
COc1ccc(CNC(=O)C2CCN(C(=O)c3ccc(F)cc3)CC2)cc1OC | -6% | 3% | -22% | 1% | · | ·
SMILES | RE007 growth inh | HCV inhibitor | FMDV inh | Sm TGR block | Marburg entry inh | LASV entry inh
Nc1ccc(Nc2ccccc2N)cc1 | -12% | 11µM* | 1% | ? | -23% | ?
CCOC(=O)N1CCN(c2ncc3c(n2)CC(c2ccc(Cl)cc2)CC3=O)CC1 (configuration not stated) | · | · | ? | 6% | -6%[46.1 µM] | ?
CC(C)c1ccc(C2CC(=O)c3cnc(N4CCc5ccccc5C4)nc3C2)cc1 (configuration not stated) | 2% | -8% | 9% | -13% | 12% | -14%
Cc1cc(N2CCN(C)CC2)nc2ccc(NC(=O)Nc3cccc(Cl)c3)cc12 | · | · | 3% | -2% | · | ?
O=C(NC(=S)Nc1c(Cl)ccc2nsnc12)c1ccco1 | -7% | 12% | -14% | 25µM* | 11% | -24%
O=C1NC(=O)C(=Cc2ccc(SC3CCCCC3)o2)C(=O)N1 | -11% | 14% | 18µM* | 40µM* | 15% | -28%
Cc1ccc(/C=C2/C(=O)N(c3ccccc3)C(=S)N2C)o1 | ? | 0% | 4% | 22µM* | ? | -29%
CC(NC(=O)CN(C)Cc1nc2ccccc2c(=O)[nH]1)c1ccccc1 (configuration not stated) | 4% | -8% | -5% | -3% | 3% | -19%
COc1ccc(N2C(=O)CC(n3cnc4ccccc43)C2=O)cc1 (configuration not stated) | 3% | -2% | -25% | -22% | -1% | -1%
CCNc1nc(Nc2ccc(C)c(Cl)c2)c2cnn(C)c2n1 | 0% | 14µM* | ? | -2% | · | ·
COC1CCCC(c2nc(N)nc(SC)c2C#N)C1 (configuration not stated) | · | · | · | · | 4% | ·
CCC(=O)Nc1ccc(C(=O)CN2CCC(C)CC2)cc1 | · | · | · | 32µM* | · | ·
CCOc1ccccc1-c1n[nH]c(=S)o1 | -13% | 11% | 6% | 2% | 15% | -1%
